# DAX1 inh-1: NR0B1 (DAX1) inhibition; inhibition, % at 6.75 µM; P51843; HEK293 Gal4-DAX1 luciferase reporter, luminescence; actives 0.99% (n = 340,000);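 active = inhibition above the mean over all tested compounds plus 3 SD, cut at about 4.2% in these data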;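 note: 0% = DAX1-transfected cells with DMSO and 100% = empty-vector control cells with DMSO; inhibition shows as a rise in luminescence from relieved DAX1 repression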
# Target sequence (P51843 207-470 limits assumed): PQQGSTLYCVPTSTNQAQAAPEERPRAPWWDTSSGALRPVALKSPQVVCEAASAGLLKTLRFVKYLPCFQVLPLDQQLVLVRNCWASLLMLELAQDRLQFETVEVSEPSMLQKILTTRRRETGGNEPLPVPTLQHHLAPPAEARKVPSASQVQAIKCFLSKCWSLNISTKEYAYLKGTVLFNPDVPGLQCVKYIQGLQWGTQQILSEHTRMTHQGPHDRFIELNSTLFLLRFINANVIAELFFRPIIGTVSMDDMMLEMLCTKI
# hgDAF12 agonist: agonists of H. glycines DAF-12 nuclear receptor | HEK293 GAL4-hgDAF12 UAS-luciferase reporter, agonist luminescence; normalized to butyrate control | activation, % at 6.8 µM | actives 1.8% (n = 370,000) | AID 687014;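 active = activation above a cutoff set at the mean of all screened compounds plus 3 SD, cut at about 10% in these data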;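 note: 0% = DMSO wells and 100% = sodium butyrate wells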
# SMARCA2 act: activators of SMARCA2 function; MG213 cells, MMTV-luciferase reporter, dexamethasone, overnight; AID 652017; actives 1% (n = 370,000); activation, % at 9.1 µM; in the data active = activation above about 7.8%;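 note: 0% = vehicle wells and 100% = reference activator wells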
# hcDAF12 agonist: H. contortus DAF-12 activation, primary screen. HEK293 hcDAF-12 lit1-tk-luc reporter, luminescence; 0% DMSO, 100% Δ7-dafachronic acid. activation, % at 6.8 µM. actives 1.4% (n = 370,000);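 active = activation above the mean of all tested compounds plus 3 SD, cut at about 5.5% in these data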;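 note: 100% = response to 3 µM Δ7-dafachronic acid high control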
# ssDAF12 agonist: S. stercoralis DAF-12 activation, primary screen | HEK293 ssDAF-12/GRIP1 lit1-tk-luc reporter, luminescence; % of 3 µM dafachronic acid response | activation, % at 6.8 µM | actives 1% (n = 370,000);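 active = activation above the mean over all tested compounds plus 3 SD, cut at about 0.9% in these data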;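 note: 0% = DMSO-only wells and 100% = 3 µM delta7-dafachronic acid wells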
# DAX1 inh-2: inhibitors of DAX1 repression of SF-1 activated StAR promoter. actives 1.1% (n = 370,000). HEK293T StAR-luciferase reporter, SF-1/DAX-1 repression relief. inhibition, % at 6.8 µM;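 active = inhibition above the mean over all tested compounds plus 3 SD, cut at about 3.6% in these data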;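 note: 0% = DAX-1 cells with DMSO and 100% = cells lacking DAX-1 with DMSO; higher inhibition means more luminescence from relief of DAX-1 repression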
# Numbers without * were called inactive; . = not tested or not shown. Only some compounds are listed: those with a hit (about 4.8% of all), similar ones and a draw of the others.
SMILES,DAX1 inh-1,hgDAF12 agonist,SMARCA2 act,hcDAF12 agonist,ssDAF12 agonist,DAX1 inh-2
COC(=O)c1ccc(CSc2nc(-c3ccco3)cc(C(F)(F)F)n2)o1,1,-1,1,0,-1,0
S=c1[nH]nc(-c2ccn[nH]2)n1-c1ccccc1Cl,1,4,2,2,1.2*,0
CC(=O)Nc1sc2c(c1-c1nc3ccccc3s1)CCN(C(C)=O)C2,.,7,.,6.2*,0,.
Cc1ccccc1-n1c(Cn2c(=O)sc3ccccc32)nnc1SCC(N)=O,4.6*,1,-1,-2,-1,-1
COc1ccc(CNC(=O)CN(C(=O)c2csnn2)c2ccc3c(c2)OCCO3)cc1,-1,1,0,3,-1,0
COC(=O)[C@@H](NC(=O)Nc1ccc(C(C)=O)cc1)C(C)C,-1,-1,-1,-1,-1,0
C(=N\Nc1nc(-c2ccccc2)cs1)/c1ccco1,1,13*,6,3,0,1
N#Cc1cccc(CS(=O)(=O)c2ccc(Cl)cc2)c1,0,-2,-4,-2,-1,0
N#Cc1cnc(Nc2ccc(F)cc2)nc1N,-1,3,-2,1,-1,0
O=C(CN1C(=O)c2cccc3cccc1c23)Nc1ccc2c(c1)OCO2,4.4*,3,1,-1,-2,-1
Nc1c(-c2cccc(Cl)c2)cnc2c(-c3ccccc3)cnn12,3,5,3,1,-1,1
Cc1ccc2nc(-c3cccc(Cl)c3)c(Cc3ccccc3)n2c1,.,12*,6,3,0,4.2*
Cc1cc(=O)n2[nH]c(-c3ccccc3Cl)cc2n1,0,7,3,1,-1,0
C/C(=C\C(=O)c1c(O)cc(C)oc1=O)N(C)C,.,4,-1,-2,-1,1
Cc1cccc(OCC(=O)NCC(=O)N=Nc2c(O)[nH]c3ccc([N+](=O)[O-])cc23)c1,6.1*,3,0,3,0,0
COc1ccc(S(=O)(=O)NC(C)C(=O)NCc2ccncc2)cc1OC (centres undefined),5.8*,1,-4,0,-1,0
CCCCOc1ccc(-c2cn3ccccc3n2)cc1[N+](=O)[O-],-1,11*,7,1,-1,0
Cc1ccc(-c2ccc3nnc(SCC(N)=O)n3n2)cc1,7.0*,-3,1,0,-2,1
COc1cccc(C(=O)NCCn2ccc3ccccc32)c1,2,12*,3,5,-1,4
O=C(O)CCc1ccc(S(=O)(=O)Nc2ccccc2C(=O)NCCc2ccccc2)cc1,1,10,7,5,1.0*,1
COc1ccc(OCC(=O)Nc2nccs2)cc1,-2,8,1,6.1*,0,3
COC(CNC(=O)C1CCCN(S(=O)(=O)c2ccc3c(c2)oc(=O)n3C)C1)OC (centres undefined),0,0,0,-1,-1,0
COc1ccccc1Cc1c(-c2ccc(F)cc2)nc2c(C)cc(Br)cn12,.,0,-2,3,-1,0
Cc1ccc(/C=C/C(=O)Nc2nc3ccccc3[nH]2)cc1,2,9,7,5.8*,1,2
CN(C)C(=O)c1cc(F)ccc1Sc1cc(Cl)ccc1Cl,0,-1,1,-1,-1,0
SMILES,DAX1 inh-1,hgDAF12 agonist,SMARCA2 act,hcDAF12 agonist,ssDAF12 agonist,DAX1 inh-2
c1ccc(Nc2nnc(SCc3cccc4ccccc34)s2)cc1,2,2,1,-2,-1,0
O=[N+]([O-])c1ccc(O)c(/C=N/n2cnnc2)c1,5.1*,0,-4,-1,-1,1
COc1cccc(NC(=O)COC(=O)c2ccco2)c1,0,1,2,0,-1,1
CC(C)(O)c1[nH]c2cc(F)ccc2c1C(C)(C)O,1,3,0,5.7*,0,1
C/C(=N\NC(=O)c1cccs1)c1ccc2ccccc2c1,4,11*,3,3,-1,2
C/C(=N\NC(=O)c1nnn(-c2nonc2N)c1C)c1ccc(-c2ccccc2)cc1,-1,-1,2,-1,-1,0
COc1ccc(C(CNC(=O)CSc2ccccc2F)N2CCOCC2)cc1 (centres undefined),0,-1,-1,-1,1.1*,0
CCN1C(=O)CCN(C2CCCC2)c2nc(Nc3ccc(C(=O)NC4CCN(C)CC4)cc3OC)ncc21,8.2*,-4,1,4,1,1
COc1ccc(CCNC(=O)Cn2nc(C(=O)O)c3ccccc3c2=O)cc1OC,0,0,-1,0,-1,1
Cc1ccc(OCCSc2nc3ncnc(N)c3[nH]2)cc1,4.3*,0,-3,-1,-2,1
c1csc(-c2noc(CN3CCOCC3)n2)c1,4.7*,2,1,2,-1,0
COc1ccc(CCNC(=O)C2CCN(S(=O)(=O)N3CC(C)CC(C)C3)CC2)cc1OC (centres undefined),-1,-3,-3,-2,-2,-1
O=C1NCCN1CCN1C(=O)c2ccccc2NC1c1ccccc1 (centres undefined),0,0,0,-2,-1,0
c1ccc(NN=C2c3ccccc3-c3ccccc32)cc1,0,2,-2,5.7*,1,0
Cc1ccc2nc(-c3ccc(NC(=S)NC(=O)C(C)C)cc3)sc2c1,2,5,6,4,0,2
COc1cc(/C=C2\CC/C(=C\c3ccc(OCCO)c(OC)c3)C2=O)ccc1OCCO,1,0,0,-2,-2,-1
Cc1ccn(CC(=O)N2CCCC(C(=O)c3cccc4ccccc34)C2)n1 (centres undefined),-1,2,-1,-2,-2,0
Cn1cnnc1SC(C(=O)Nc1ccc(F)cc1)c1ccccc1 (centres undefined),-1,-1,0,-1,-1,0
CC1=CC(C)=Nc2ccccc2N1,1,11*,6,5.6*,2.1*,3
CCNC(=O)NC(=O)COC(=O)c1ccccc1SCC(=O)NC(=O)NCC,0,12*,0,7.9*,2.3*,3.9*
CCc1c(C)nc(N2CCN(c3ccc(F)cc3)CC2)[nH]c1=O,2,1,3,-2,-1,0
COc1cccc(C=Nc2ccccc2C#N)c1O,0,1,-2,4,2.1*,0
COc1ccc(-c2csc(N(CCCN(C)C)C(=O)c3cc(OC)c(OC)c(OC)c3)n2)cc1,-1,0,0,-1,-2,0
Cc1ccc(NCc2ccccc2F)cc1,0,4,1,6.2*,0,0
CCCCCC1CCC(c2ccc(/C(N)=N/O)cc2)CC1 (centres undefined),5.5*,-2,3,1,-1,0
